# Data from PubChem BioAssay (NCI).
# Values joined by “and” are separate entries in the source; they are usually repeats but may differ in a detail not shown here. Equal values may be shown once. The panel holds about 83,000 compounds, 20% with a hit somewhere; the sample as a whole holds those more often.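 Each cell line was grown in a 96-well plate and treated with one concentration of compound for 48 hours. Values below 10 were considered active.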 Unmarked numbers belong to inactive results. Active and inactive are the calls of the source.
# System: HL-60(TB) leukemia
# Experiment: NCI-60 one-dose screen, 48 h (100 = growth as untreated, 0 = no growth, -100 = all killed)
# Details: 10 µM unless noted
row,SMILES,growth
1,O=C(Nc1ccc(F)cc1F)c1cc(F)ccc1O,-25.4% (active)
2,COc1ccc(/C=N\Nc2ccc([N+](=O)[O-])cn2)cc1OC,100%
3,CCS/C(Nc1ccccc1)=C(\C#N)C(=O)N/N=C/c1ccc(Cl)cc1Cl,-31.4% (active)
4,COc1ccc2c(c1)[n+](=O)c(/C=C/C(=O)c1cc(OC)c(OC)c(OC)c1)c(C)n2[O-],-49.1% (active)
5,COc1cc(OC)cc(-c2n[nH]nc2-c2ccc3c(c2)OCO3)c1,8.65% (active)
6,c1cc(CNCCNCc2ccncc2)ccn1,75.8%
7,C=C1CC[C@@H]2[C@](C)(COC(C)=O)[C@H](OC(C)=O)CC[C@@]2(C)[C@@H]1CC(Nc1ccc(S(=O)(=O)Nc2cc(C)on2)cc1)C1=CCOC1=O (stereo not given in full),-2.05% (active)
8,CCOC(=O)c1[nH]c(C)c(C(=O)OCc2ccccc2C#N)c1C,86.6%
9,CCCCCCC(O)(c1ccc(F)cc1)C(CN1CCOCC1)c1ccccc1 (stereo not given),30.8%
10,COc1ccc(-c2n[nH]nc2-c2csc3ccccc23)cc1OC,10.1%
11,COc1ccc2c(c1)C(=O)/C(=C/c1ccc([N+](=O)[O-])o1)O2,-42.3% (active)
12,COc1cc2nc(N3CCN(C(=O)C4COc5ccccc5O4)CC3)nc(N)c2cc1OC (stereo not given),104% and 103% and 99.9%
13,CCOC(=O)c1cnc2c(OC)ccc(OC)c2c1Cl,127%
14,O=C(/C=C/c1c(Cl)nc2sccn12)c1nccs1,81.5%
15,FC(F)(F)c1cc(CNc2ncc(Br)c(Cl)n2)cc(C(F)(F)F)c1,101%
16,O=C1CSC(c2ccccc2Cl)N1c1nnc(Cn2cnnc2)o1 (stereo not given),-17.3% (active)
17,CCOC(=O)c1c(NC(=O)C2CCCCC2C(=O)O)sc2c1CCCC2 (stereo not given),102%
18,CC(=O)N[C@H](C(=O)N[C@@H](CCCNC(=N)N)C(=O)N[C@@H](CCCCN)C(=O)N[C@@H](CCCNC(=N)N)C(=O)N[C@]1(C)CCC/C=C\CCC[C@@](C)(C(=O)N[C@@H](CC(C)C)C(=O)N[C@@H](CC(C)C)C(=O)N[C@@H](CCC(N)=O)C(=O)N[C@@H](CCC(=O)O)C(=O)N[C@@H](CCCNC(=N)N)C(=O)N[C@@H](CCC(=O)O)C(=O)N[C@@H](CC(C)C)C(=O)N[C@H](C(=O)N[C@@H](CCC(=O)O)C(N)=O)C(C)C)NC(=O)[C@H](CCCNC(=N)N)NC(=O)[C@H](CC(C)C)NC1=O)C(C)C,104%

row,SMILES,growth
1,Cc1ccccc1/C=C/C(=O)c1cccc(OCCCOc2cccc(C(=O)/C=C/c3ccccc3C)c2)c1,78.2% [3 µM]
2,CCOC(=O)/C=C1\S/C(=N\Nc2cc(=O)[nH]c3ccc(Cl)cc23)N(c2ccccc2)C1=O,0.175% (active)
3,Clc1cnc(Nc2ccc(OCCN3CCCC3)cc2)nc1NCc1ccco1,-26.5% (active)
4,Cn1c(O)c(C=NCCN=Cc2c(O)n(C)c(=O)n(C)c2=O)c(=O)n(C)c1=O,-60% (active)
5,Nc1c(C(=O)Nc2ccc(Cl)cc2)cc(-c2nc3ccccc3s2)c(=O)n1NS(=O)(=O)c1ccc(Cl)cc1,100%
6,O=C(Nc1ccc(Cl)cc1)Nc1ccc(Cl)c(Cl)c1,-23.6% (active)
7,CCN(CC)CCc1nc(-c2ccccc2)no1,104%
8,CCOc1cc(Br)c(C(C)NC(=O)c2cccc(OC)c2)cc1OCC (stereo not given),45.7%
9,O=C(Cc1ccc(/C=C/C(=O)c2ncc[nH]2)cc1)Nc1ccc(C(F)(F)F)cc1,-5.94% (active)
10,CCOC(=O)c1cc(-c2cccnc2)nc2c(Cl)cc(Cl)cc12,108%
11,Clc1ccc(N/N=C/c2ccccn2)nc1,-15.4% (active)
12,Cc1nc2cc(Nc3nc(N4CCOCC4)nc(N4CCN(C)CC4)n3)ccc2n1Cc1ccccc1,103%
13,Nc1ccc(N2CCOCC2)cc1,81.8%
14,O=c1cc(-c2cccnc2)oc2c1ccc1ccccc12,83.4%
15,COc1ccc(-c2cc(-c3cn(-c4cccc(Cl)c4)nc3-c3ccc(OC)cc3)[nH]c(=S)n2)cc1,60.4%
16,Cc1ccc2cccc(Oc3ccc(Nc4ncnc5onc(-c6ccccc6)c45)cc3)c2n1,94.9%
17,COc1cccc(Cn2c(-c3nonc3NC(C)=O)nc3ccccc32)c1,-2.59% (active)
